# Pf growth 48h = P. falciparum growth inhibition at 48 hours (one generation). hit rate 5.9% among 310,000. P. falciparum luciferase growth in erythrocytes, 48 h. Potency, µM (top dose mostly 28.7 µM), most hits filed as inhibitors
#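 Luciferase-expressing P. falciparum in infected erythrocytes (2% hematocrit, 0.1% parasitemia final) in RPMI 1640/0.5% Albumax were exposed to compound for 48 hours at 37 C, 5% CO2; growth read as luminescence.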
# Vaccinia Venus = inhibitors of vaccinia virus (Venus reporter) | Vaccinia virus Venus reporter expression, fluorescence | Potency, µM (doses to about 36.5 µM), actives largely listed as inhibitors | hit rate 0.46% among 330,000 | AID 720580; calls by dose curve; tested in A549 cells; also: nearly all actives have a fitted effect of over 30% in size
# NS1 function inh = blocks influenza NS1 protein function. Potency, µM (highest dose often 46.1 µM). hit rate 0.4% among 270,000. AID 2326; calls by dose curve; also: actives are rising curves; nearly all actives have a fitted effect of over 50% in size
#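 Recovery from NS1-induced slow growth read by OD600 in budding yeast switched to galactose assay medium (pH 6.0, -URA) at 1:100 dilution. Compound 23 nl per well; the matching strain lacking NS1 serves as control.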
# Pf growth 96h = inhibits malaria parasite growth, 96 h; P. falciparum luciferase reporter growth, 96 h; Potency, µM (highest dose often 28.7 µM), actives largely listed as inhibitors; hit rate 6.9% among 320,000
#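 P. falciparum expressing integrated firefly luciferase grown in erythrocytes (2% hematocrit, 0.05% parasitemia final) with compounds for 96 hours at 37 C, 5% CO2. Growth inhibition read as loss of luminescence after adding luciferase detection reagent.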
# VACV mCherry inh = vaccinia inhibition (mCherry reporter). hit rate 0.63% among 310,000. Potency, µM (series often up to 36.5 µM), usual class: inhibitors. Vaccinia virus mCherry reporter infection, fluorescence; calls by dose curve; tested in A549 cells; also: nearly all actives have a fitted effect of over 35% in size
# HCV inh = blocks hepatitis C virus. hit rate 3.4% among 340,000. Potency, µM (series often up to 41.8 µM), usual class: inhibitors. AID 651820. Huh7.5.1 HCVcc-Cre infection, luciferase reporter, 44 h
#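 HCVcc-Cre virus at an moi near 0.5 was added right after compound to cells cultured 4 h from seeding (1,000 cells/well). Luciferase activity was determined 44 h later, 15 min after substrate addition at RT.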
# A number is an active result; . = inactive; ? = inconclusive; / = not tested or not shown; [ ] = dose if it differs, or a comment. The list is not random: actives were taken first. Their share in the collection is about 11%. Unless noted, calls follow the shape of the dose curve; as a rule, active = well fitted inhibition curve with a large enough effect; inconclusive = small, poorly fitted or top-dose-only effect, or another doubt; inactive = no such curve, though single readings can be large or run the other way.
SMILES,Pf growth 48h,Vaccinia Venus,NS1 function inh,Pf growth 96h,VACV mCherry inh,HCV inh
O=C(c1ccco1)N1CCN(c2ncnc3c2nnn3Cc2ccccc2Cl)CC1,12µM,.,.,.,.,?
CCc1ccc(/C=N/NC(=O)c2cc(-c3ccccc3OC)nc3ccccc23)s1,/,.,.,2.6µM,.,.
Oc1c(/C=N/Nc2cccc3cccnc23)ccc2ccccc12,5.9µM,.,.,.,.,.
CCc1nc(SCC(=O)NNC(=O)C(C)C)c2ccccc2n1,?,/,.,12µM,/,.
CSc1ccccc1OCc1cc(C(=O)N2CCSCC2)no1,.,.,.,.,.,.
O=C(Nc1cccc([N+](=O)[O-])c1)c1ccc(CN2CCOCC2)cc1,.,.,.,11.7µM,.,?
Cc1cc(C)c(C)c(S(=O)(=O)N2CCN(C(=O)C3CSC4(C)CCC(=O)N34)CC2)c1C (configuration not stated),10.4µM,.,/,?,.,?
O=C(CCN1C(=O)/C(=C\c2ccco2)SC1=S)Nc1ccc(C(=O)O)c(O)c1,.,/,.,.,/,.
Cn1cc(C(=O)NC2CCCCCC2)c(=O)c2cc(S(=O)(=O)N3CCCC3)ccc21,.,.,.,.,.,.
CCCc1nc(-c2cc3ccc(C)cc3[nH]c2=O)no1,.,/,.,3.7µM,/,.
COc1ccccc1C(O)(C(=O)NN(C(=O)c1ccccc1)c1ccccc1C)c1cccs1 (configuration not stated),.,.,.,.,/,.
Cc1sc2nc(SCC(=O)C(C)(C)C)n(Cc3ccco3)c(=O)c2c1C,3.7µM,/,.,10µM,/,?
Cc1cc(-c2ccco2)n2c(nc3ccccc32)c1C#N,11.7µM,.,.,.,.,?
CC(C)COc1ccc(C(=O)Nc2ccccc2[N+](=O)[O-])cc1,.,.,.,10µM,.,.
CCCCc1c(O)nc2sccn2c1=O,.,.,.,.,.,.
O=C1NC(=O)C(CCc2ccncc2)(CCc2ccncc2)C(=O)N1CCc1ccccc1,?,.,.,2.94µM,.,.
Cc1noc(C)c1C(=O)N1CCC2(CC1)Oc1ccc(F)cc1C(=O)C21CC(c2ccc(Cl)cc2)=NO1 (configuration not stated),11.7µM,.,.,?,.,.
COC(=O)[C@]1(Cc2ccccc2)N[C@H](c2ccc(-c3cccc(Cl)c3)c(OC)c2)[C@@H]2C(=O)N(C)C(=O)[C@@H]21,/,?,/,/,?,2.2µM
O=C(COc1ccc2ccccc2c1)NNC(=O)Nc1ccc(F)cc1F,.,.,.,?,.,.
Cc1ccc(F)cc1NC(=O)CSc1ncccn1,.,.,/,.,.,.
CC1(C)CC(N2CN(C3CCCCC3)CC2=O)CC(C)(C)N1,.,.,?,.,/,.
Cc1ccc(C)c(NC(=O)CCCCCCCCCCC2COCCO2)c1 (configuration not stated),.,.,.,13µM,.,?
CC/C=C/CC(=O)N[C@@H](c1ccccc1)[C@@H](O)C(=O)O[C@H]1C[C@@]2(O)[C@@H](OC(=O)c3ccccc3)C3[C@](C)(C(=O)[C@H](OC(C)=O)C(=C1C)C2(C)C)[C@@H](O)C[C@H]1OC[C@@]31OC(C)=O (some centres not stated),0.47µM,?,.,0.33µM,.,.
Cn1ccsc1=NC(=O)c1ccc(=O)[nH]c1,.,/,.,.,/,.
Cc1ccc(/C=N/Nc2cc(C)nc(NCc3ccccc3)n2)cc1,0.59µM,.,.,1µM,?,7.1µM
SMILES,Pf growth 48h,Vaccinia Venus,NS1 function inh,Pf growth 96h,VACV mCherry inh,HCV inh
O=C(Cc1cccs1)Nc1ccc2c(c1)C(=O)OC2,/,.,.,.,.,.
COc1ccc(CCNc2nc3c(c(=O)n(C)c(=O)n3C)n2C)cc1OC,.,/,.,.,/,.
CCOC(=O)N1CCN(c2ccccc2OC)CC1,.,.,.,.,.,.
C[C@H](CO)N1C[C@H](C)[C@@H](CN(C)C(=O)c2cc(-c3ccccc3)on2)OCc2cnnn2CCCC1=O,/,.,/,/,.,/
CCOc1cc(/C=C/C(=O)OCC(=O)NC2CCS(=O)(=O)C2)ccc1OCc1ccccc1 (configuration not stated),.,.,/,.,.,12.6µM
N#CC1=C(N)Oc2c(ccc3cccnc23)C1c1cccnc1 (configuration not stated),?,/,.,/,/,3.55µM
O=[N+]([O-])c1cccc(C2Nc3cccc4cccc(c34)N2)c1,4.15µM,.,.,.,.,.
COc1ccc(C2CC(C(F)(F)F)n3nc(CO)c(Cl)c3N2)cc1OC (configuration not stated),.,/,.,7.4µM,/,.
O=C(Nc1ccc(Cl)c(Cl)c1)c1ccc(Cn2c(=O)[nH]c3ccsc3c2=O)cc1,.,?,.,?,.,.[8.37 µM]
CC(C)C[C@@H](CN(N=O)[C@@H](Cc1ccccc1)CN(C)N=O)N(CCc1ccccc1)N=O,?,.,.,?,.,.
CCCCNC1=CC(=O)C(=O)c2ccccc21,.,/,.,.,/,11.2µM
CCOC(=O)c1c(NC(=O)C2c3ccccc3Oc3ccccc32)sc(C(=O)N(CC)CC)c1C,1.47µM,.,.,0.928µM,/,7.08µM
O=c1oc2ccc(F)cc2c2c1C1O[C@](c3ccsc3)(Cc3c1ccc1ccccc31)O2,?,/,.,.[5.75 µM],/,/
Cc1ccn2cc(-c3cccc(S(=O)(=O)N4CCCCC4)c3)nc2c1,.,.,.,?,.,?
CC1CC(=O)c2cnc(NCC3CCCO3)nc2C1 (configuration not stated),.,.,.,9.28µM,/,.
COCCNC(=O)CN(C(=O)CCC(=O)Nc1ccccn1)c1ccc(C)cc1,.,/,.,.,/,.
CNC(=O)c1ccc(CN(C)C(=O)/C=C/c2ccc(S(=O)(=O)N3CCCCCC3)cc2)cc1,/,.,/,/,.,/
COc1cc(C(=O)N/N=C/c2ccc(OC(=O)c3ccccc3Cl)c(OC)c2)ccc1O,.,.,.,?,.,.
CCS(=O)(=O)c1nc(S(=O)(=O)c2ccc(C)cc2)c(N2CCCCCC2)s1,/,.,/,/,?,/
O=C(NCCc1ccccc1)c1cccc2c(-c3ccc(F)c(F)c3)coc12,/,.,/,/,.,/
CCOc1ccc(-n2nc3ccc(N)cc3n2)cc1,.,/,.,.,/,.
CC1NC(=S)N(C2CCCCC2)C1=O (configuration not stated),.,.,/,4.7µM,.,.
CC(C)(CO)N1CCN(C(=S)Nc2ccccc2)CC1,.,.,.,.,.,.
CC1=NN(c2ccccc2)C(=O)/C1=C/C=C/c1ccc(N(C)C)cc1,?,?,/,?,.,.
Cc1ccc(-c2noc(CSc3nnc(-c4ccncc4)n3-c3ccc(C)cc3)n2)cc1,?,/,.,12µM,/,?
COc1ccc(N2CCN(C(=O)CCn3c(=O)c4cccn4c4cccnc43)CC2)cc1,/,.,/,/,.,/
Cc1ccc(-c2nn(CC(=O)NCc3ccccn3)c(=O)c3ccccc23)cc1S(=O)(=O)N(C)C,.,.,/,.,.,.

# Screening data as filed in PubChem.
